From the supplement of paper PMC11417369 come the findings set out here.

Over roughly 25,000 sequences, “ln(normalized median fluorescence intensity)” has its median near 9.3; the highest 2% begin near 10. Shown is part of a subset that was picked to be rich in the highest values.

The test system of this assay is PF3D7_0420300 AP2 domain 1 (GST-tagged). Kind of assay: gcPBM binding intensity (ln(normalized median fluorescence intensity)); higher = stronger DNA binding. The gist of the method: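 In this array assay, P. falciparum DNA-binding domains with a GST tag, expressed in E. coli, were applied for 1 h to primer-extended double-stranded 36-bp intergenic genomic probes and negative controls on an Agilent 4 × 180k array. Bound protein was visualised with Alexa488 anti-GST antibody at 488 nm. Binding intensity is the highest Masliner-normalised natural-log median intensity across replicate spots of either probe orientation.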
As for “AGAAAAAACAAAAGAGAAATGAAAAAAAAAAAAAAA [XGTACX_negctrl_site482]”, the “gcPBM binding intensity (ln)” value is 8.87.
For “ATATGTATAAAAATCCGTACATAAGTGTGCGTATAT [XGTACX_site4376]”, the “gcPBM binding intensity (ln)” value was determined as 9.32.
As for AAAAAAAATTCGTGTGTGCGCATATATAATATATAA, the figure is 9.6.
As for “TACATAATACATATAACACACACAATTATACATAAA [CACACA_site9060]”, the figure is 10; as for “TTGTACTACAATCCTTTATTTATTTAAACCTGTATG [CACACA_negctrl_site428]”, 9.14.
For “ATATATAACTTTTCTTAACACACAAAAAACAAAAAT [CACACA_site8748]”, the “gcPBM binding intensity (ln)” value was determined as 9.56.
Consider “AAAAAAAAAAAAAAAAAAAAACACCCAAAAAAATAT [XGTACX_negctrl_site210]”, for which the “gcPBM binding intensity (ln)” value was 9.62.
As for “AAAAAGAAAATATATACACACCAAAAAAAAAAAAAA [CACACA_site5698]”, the figure is 9.46; as for “ATAAAAATAACATATAAACACACATATATATATATA [CACACA_site9267]”, 9.35.
As for “TAAATAAATAAAAAAACACACATATAAATATAAATA [CACACA_site7815]”, the figure is 9.61; as for “TACACCCACCCACATACACACACATACACATATATA [CACACA_site8503]”, 10.2.
As for “TATTTTATACATATTTTACACACTAATATATACATA [CACACA_site7998]”, the figure is 9.42.
Regarding “GTATTCTACAGACACATACACACATATATATATATA [CACACA_site3427]”, the “gcPBM binding intensity (ln)” value was determined as 9.7.
Consider “TATAAATAAAGCAGTACACACATTTATTTTAGATAC [CACACA_site7566]”, for which the “gcPBM binding intensity (ln)” value came to 9.61.
For “GATATATAAATAAATACACACATAAAATAGAAATAT [CACACA_site6881]” the value was 9.93.
Regarding “CACAAACAAAGACACACACACACACGCACAAAAATG [CACACA_site7193]”, the “gcPBM binding intensity (ln)” value was determined as 10.1.
For “TAAAAGTTGAAGCACACACACAAAAGAAATACAATA [CACACA_site6649]” the value was 10.1; for “AAAGATAAAAAAAGTACACACACACCGATATATATA [CACACA_site9006]”, 10.2; for “TAAATTAAAAGACACACACACAAAAAAAAAAAAAAA [CACACA_site7131]”, 9.66.
As for “TATAAACACCCATATAAACACACATATAAACCAACA [CACACA_site8790]”, the figure is 9.79; as for “TTAAACCGTGGGAGCACACACACACCCAGACACATA [CACACA_site4337]”, 9.86.
As for “CAAATACCCGGACACACACACACAAAAAAAAAAAAA [CACACA_site4441]”, the figure is 9.99.
Consider “CATACACAGAAACACACACACATATATACATATATA [CACACA_site1094]”, for which the “gcPBM binding intensity (ln)” value stood at 10.1.
Turning to “TATTTTTTATGATTAACACACACACTAATAAAAAAA [CACACA_site9370]”, the “gcPBM binding intensity (ln)” value is 9.77.
As for “TATATATATATTTATACACACACATATATTTATATA [CACACA_site8054]”, the figure is 9.59.
For “TATTTATAATTATAATAATATATATATATATATATA [TGCATGCA_negctrl_site173]” the value was 8.83.
Take “ATAATAAAAAAAAATGCACACATATATATATATATA [CACACA_site8766]”: the “gcPBM binding intensity (ln)” value worked out at 9.21.
With “TTTATTTTATCATTTGCACACGCACGCCCACATAAA [CACACA_site353]”, the “gcPBM binding intensity (ln)” value stood at 9.4.
As to “ATATATACATATAACACACACATATATATATATATA [CACACA_site2575]”, the “gcPBM binding intensity (ln)” value turned out to be 9.56.
Regarding “TTTGTTATGGTTTTCTCACACATATATATATATATA [CACACA_site4617]”, the “gcPBM binding intensity (ln)” value was determined as 9.5.
With “TATATATATATACCAACACACATACATATATATATA [CACACA_site8530]”, the “gcPBM binding intensity (ln)” value came out at 9.68.
As to “TATCTCATAGTATACACACACACACGCGCACATATA [CACACA_site6917]”, the “gcPBM binding intensity (ln)” value worked out at 10.3.
As for “ATATATATATATATATGTACATATTCACTTATATTT [XGTACX_site5324]”, the figure is 9.18; as for “ATTATGTGCCAATACACACACACATATATATATATA [CACACA_site468]”, 9.9; as for “ATAAAAATAAAAAGTGTGCACACAAAAATATATATA [GTGCAC_site9931]”, 9.9.
Take “CGCATACACCAACACACACACACATATATATATATA [CACACA_site635]”: the “gcPBM binding intensity (ln)” value is 10.2.
For the sequence “CTATATCATTTTCTAGCACACACATTGTTATTACCT [CACACA_site8204]”, the “gcPBM binding intensity (ln)” value is 9.84.
As for “TACCTTTATTAATAAAGTACATTAATCTGTGTATAC [XGTACX_site8720]”, the “gcPBM binding intensity (ln)” value turned out to be 9.09.
Take “AAAAATAAATAAGACACACACAAAAAAAAAAAAAAA [CACACA_site1432]”: the “gcPBM binding intensity (ln)” value is 9.54.
For “CTATTTCATAAACACACACACACAAACAAACATATA [CACACA_site8234]” the value was 10.4; for “ATTATACACGCGCGCACACACAACAAAAAAAAAAAA [CACACA_site7630]”, 9.69; for TTTTTTTTCTATGTGGTGCACATTATTTTTTTTTTT, 9.41.
“GAATAATCCAAACACACACACACACCCGAATAAATA [CACACA_site482]”: the “gcPBM binding intensity (ln)” value worked out at 10.2.
For the sequence “TAAACAGACATACATACACACATACATACAGACATA [CACACA_site6997]”, the “gcPBM binding intensity (ln)” value is 9.88.
For “AACAGATAAAAGGGTACACACATATATACAAGTACA [CACACA_site7959]” the value was 9.9.
As for “TATAAGCTTTCAATGTGTACATATTATTTTATTATT [XGTACX_site3988]”, the figure is 9.44.
With “TAAATTTTAATATGCACACAAAATGTTATATTAAAA [CACACA_site4366]”, the “gcPBM binding intensity (ln)” value amounted to 9.11.
For “GTTAATCACCATGTGGTGCATATAAGGGCATATTAT [GTGCAC_site9748]” the value was 9.22; for “AATAAAGCAATAAATACACACATATTTATATTTATA [CACACA_site7390]”, 9.56.
For “AAAGACGTTTATAAATGTACATACACTTTAAAAGTT [XGTACX_site8753]”, the “gcPBM binding intensity (ln)” value turned out to be 9.08.
For the sequence “TTTTTTTTTTTTTTTGCACACACCATATTTATAGAA [CACACA_site3310]”, the “gcPBM binding intensity (ln)” value worked out at 9.46.
As for “AGATATAAGAAAAGCACACACACACCCAAAAAAAAA [CACACA_site2826]”, the figure is 10.2.
For “AAGAAAAACTAAAGAGTTCTGTTCATATCTCTTTGG [TGCATGCA_negctrl_site549]” the value was 8.99; for “AAAATTAAAAATAACACACACATATTTATATTTATA [CACACA_site7329]”, 9.75.
For “TAAATAATGTAAAAAACATCATCAAAATGTTAATTA [CACACA_negctrl_site1768]” the value was 9.09; for “GTAGTCCAAAAAAAGCGTACACAGAAAAAAAAAAAA [XGTACX_site4273]”, 9.14; for “TTAGGCAAGGCGGGGGGTACGTTTTTATATAATTAT [XGTACX_site8029]”, 10.6.
Consider “AAAAAAAAAAAAAACACACACACAAATACAAATGGT [CACACA_site1721]”, for which the “gcPBM binding intensity (ln)” value came to 10.2.
As for “ATCAAAAGAAAACACACACACATACATATATATATA [CACACA_site3795]”, the figure is 10.1; as for “AATAAATATAAAAATGCACACACACTAATAAAAAAA [CACACA_site8201]”, 10.2; as for “ACATCGATTTATATTCTGCACTGAAGAAACTACAAC [GTGCAC_site9967]”, 9.32.
With “TGCAACAAAATAAACACACACACACTAACACAAAAA [CACACA_site7567]”, the “gcPBM binding intensity (ln)” value is 10.1.
For “TACTTACCAAAATACACACACACACTAGATATATAA [CACACA_site5096]” the value was 10.3; for “TTTGAAGGAAGGGGGGGAGGGGCCATAACAAAGGAA [GTGCAC_negctrl_site408]”, 10.4; for “TATTTTTAATAAAAACGTACGGAATACAAAAAAAAT [XGTACX_site3477]”, 9.4.
In the case of “CACAAATATACAAATACACACAAATATACACATATA [CACACA_site7176]”, the “gcPBM binding intensity (ln)” value was determined as 9.77.
With “TTTATAAAAATATACACACATACAAATATGCATATA [CACACA_site712]”, the “gcPBM binding intensity (ln)” value was determined as 9.44.
As for “TATATATATATATAAACACACATAAATATAAATATA [CACACA_site1121]”, the figure is 9.6; as for “AATTAATGGAAACAAGTCAAATGATCTTTATGCATA [TGCATGCA_negctrl_site540]”, 9.13; as for “ATTAAATATATTTTGCGTACACAAAAAAATACGTTC [XGTACX_site3862]”, 9.15.
On to “AGATACTTTCCTCAAACACACAAAACTATACAACAA [CACACA_site1474]”, for which the “gcPBM binding intensity (ln)” value is 9.45.
On to TTCATTCAAATTAACGTGCACATTATTAGTAAAAAC, for which the “gcPBM binding intensity (ln)” value was found to be 9.08.
For “AAAAATTAAAATATTATAGTTGAAACTTTTATAAAT [TGCATGCA_negctrl_site454]” the value was 8.81; for “ATAAATATCATATATATACACACGTAATACATAATA [CACACA_site4001]”, 9.56; for “ATTCTACACCCACATACACACATATATATATATATA [CACACA_site3426]”, 9.84.
For “TAATTTTTTTAAGAGAGTACATGACTCAACAGTTTA [XGTACX_site3103]” the value was 8.76.
Regarding “CATGCAATATTAAACACACACTCATATAGCACAATA [CACACA_site6182]”, the “gcPBM binding intensity (ln)” value amounted to 9.73.
As for “AAATGAAAGAACAGCACACATATATATTATATATAA [CACACA_site2002]”, the figure is 9.63.
As for “GTAAAATTTACATAGAGTACTTATATTTTTTTCTGC [XGTACX_site3414]”, the figure is 8.96.
As for “TACACAGACGGACACACACACACACTAGAAAAAAAA [CACACA_site4435]”, the figure is 10; as for “TATATATAGAAACACACACACACCAAAGCGTAGCGC [CACACA_site62]”, 10; as for “CATATAAAAATGTGCACACACACACCCATATATATT [CACACA_site1526]”, 10.2.
For “TGGATATATGTAAAAATTGCAAGAAAGATAAAAGGA [CACACA_negctrl_site64]”, the “gcPBM binding intensity (ln)” value worked out at 9.6.
As for “CATAATACAGATAACACACACAATTATACATAAAAT [CACACA_site5742]”, the figure is 10; as for “TGCAAAAAATTCCACACACACACACCCATATAAATA [CACACA_site1230]”, 10; as for “TATTAAACGAAACACACACACACACCCATATATAAA [CACACA_site759]”, 10.2.
For “CATATATATTTGTTCACACACACACCCAAAAAAAAA [CACACA_site2476]” the value was 9.99; for “TATATACACAAACACACACACACATACACCCACATA [CACACA_site8504]”, 10.3; for “GTAAAAAAATAGCACACACACAAAAACACGCACAAA [CACACA_site6723]”, 10.2.
As for “CACAGATAAATTAACACACACACACGGATATTTATA [CACACA_site7788]”, the figure is 10.2; as for “AAAAAAAAAAAACACACACACACACTAGTACATACA [CACACA_site4551]”, 10.2.
With “AATACATATAAAAGTACACACACACCCATATATATA [CACACA_site8220]”, the “gcPBM binding intensity (ln)” value turned out to be 10.2.
